Molecules are shown by their SMILES. Activity calls are given as the source filed them. A call without a number means that no potency is given here. Calls follow the shape of the dose curve; as a rule, active = well fitted curve in the direction sought with a large enough effect in the repeat runs; inconclusive = weak or mixed curves; inactive = flat fitted curve, though single readings scatter.
Tags tell the direction and shape of the fitted curve or compound fluorescence and quenching.

One assay in a line: qHTS assay to test for compound auto fluorescence at 535 nm (green) in HepG2 cell free culture (AID 720686). Conditions: Cell-free medium, green autofluorescence 485/535 nm; series mostly up to 46 µM.
In the case of `CC(C)=CCN1CC[C@]2(C)c3cc(O)ccc3C[C@H]1[C@H]2C`, the Potency result was “inactive”.

Turning to `CN[C@@]1(c2ccccc2Cl)CCCCC1=O`, the Potency entry is “inactive”.

As to `CCNC1(c2cccs2)CCCCC1=O` (stereo not drawn), the Potency entry is “inactive”.

With `CCC1(c2ccccc2)C(=O)NC(=O)N(C)C1=O` (stereo not drawn), the Potency result was “inactive”.

As to `COc1cc([C@@H]2c3cc4c(cc3[C@@H](O)[C@H]3COC(=O)[C@H]23)OCO4)cc(OC)c1O`, the Potency result is “inactive”. On the same count and under the same terms, under `CN1CC[C@@]23CCCC[C@@H]2[C@@H]1Cc1ccc(O)cc13` stands “inactive”; under `CN[C@@H](C)Cc1ccccc1`, “inactive”. On to `CCCCNC(C)(C)[P+](=O)O`, for which the Potency entry is “inactive”.

Regarding `O=C1C[C@@H]2OCC=C3CN4CC[C@]56c7ccccc7N1[C@H]5[C@H]2[C@H]3C[C@H]46` (tested in a mixture with another compound), the Potency entry is “inactive”.

Regarding `O=c1ccc2cc(O[C@@H]3O[C@H](CO)[C@@H](O)[C@H](O)[C@H]3O)c(O)cc2o1`, the Potency entry is “inactive”. As to `C/C=C(\CC)C(=O)NC(N)=O`, the Potency result was “inactive”.

In the case of `C[C@]12CCC(=O)C[C@@H]1CC[C@@H]1[C@@H]2CC[C@@]2(C)[C@H]1CC[C@]2(C)O`, the Potency result is “inactive”. On to `Cc1nnc2n1-c1ccc(Cl)cc1C(c1ccccc1)=NC2`, for which the Potency result was “inactive”. On to `CCCSc1cc(OC)c(CCN)cc1OC`, for which the Potency entry was “inactive”.

Take `O=C(O)CCCO`: the Potency result is “inactive”. For the molecule `Oc1ccc2c3c1O[C@H]1[C@@H](O)C=C[C@H]4[C@H](C2)NCC[C@@]341`, the Potency result is “inactive”. As to `O=P1(N(CCCl)CCCl)NC(OO)CCO1` (stereo not drawn), the Potency entry is “inactive”. Consider `O=C1CN=C(c2ccccc2)c2cc(Cl)ccc2N1`, for which the Potency result was “inactive”. The same measure, in the same setting: then `C=C[C@H]1CN2CC[C@H]1C[C@H]2[C@H](OC(=O)OCC)c1ccnc2ccc(OC)cc12`, with “inactive”; and `CCc1cc(OC)c(C[C@@H](C)N)cc1OC`, with “inactive”. As for `CC(C)[C@H]1C(=O)N2CCC[C@H]2[C@]2(O)O[C@](NC(=O)[C@@H]3C[C@@H]4c5cccc6[nH]cc(c56)C[C@H]4N(C)C3)(C(C)C)C(=O)N12`, the Potency entry is “inactive”. Take `Clc1ccc(C(Cn2ccnc2)OCc2csc3c(Cl)cccc23)c(Cl)c1` (stereo not drawn): the Potency entry was “inactive”. Still for that read-out and setting: under `C[C@@H]1[C@@H]2Cc3ccc(O)cc3[C@@]1(C)CCN2CC1CC1` stands “inactive”; under `C[C@@H]1[C@H]2Cc3ccc(O)cc3[C@]1(C)CCN2C`, “inactive”; under `[H+].[H+].[Hg+2].[O-]B([O-])[O-].[c-]1ccccc1`, “inactive”. Still for that read-out and setting: then `C=CCC1([C@@H](C)CCC)C(=O)NC(=O)NC1=O`, with “inactive”; and `c1ccc2c(c1)Sc1ccccc1N2C[C@@H]1CN2CCC1CC2`, with “inactive”. Take `CC(N)Cc1ccc2c(c1)OCO2` (stereo not drawn): the Potency result was “inactive”. On the same count and under the same terms, then `C[C@]12CC[C@@H]3c4ccc(OC(=O)N(CCCl)CCCl)cc4CC[C@H]3[C@@H]1CC[C@@H]2OP(=O)(O)O`, with “inactive”. Still for that read-out and setting: then `CC(=O)[C@@]1(O)CC[C@H]2[C@@H]3CCC4=CC(=O)CC[C@]4(C)C3(F)[C@@H](O)C[C@@]21C` (stereo partly drawn), with “inactive”.

The nature of the next assay: qHTS assay to test for compound auto fluorescence at 460 nm (blue) in HepG2 cells (AID 720687). Also: potency is read from the fitted curve at half-maximal effect. Conditions: autofluorescence 405/460 nm, 1 h; series mostly up to 46 µM. The method, boiled down: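 Cells (2,000/well in MEM with 10% FBS) attached overnight at 37 C, then were exposed to compound or DMSO for 1 hr at 37 C, 5% CO2. Fluorescence read at Ex/Em 405/460 nm, expressed as triamterene-equivalent signal.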
Take `CC(C)=CCN1CC[C@]2(C)c3cc(O)ccc3C[C@H]1[C@H]2C`: the Potency entry is “inactive”. Take `CN[C@@]1(c2ccccc2Cl)CCCCC1=O`: the Potency entry is “inactive”. Same read-out and setting: under `CCNC1(c2cccs2)CCCCC1=O` (stereo not drawn) stands “inactive”; under `CNC(C)CC1CCCCC1` (stereo not drawn), “inactive”. Still for that read-out and setting: under `CCC1(c2ccccc2)C(=O)NC(=O)N(C)C1=O` (stereo not drawn) stands “inactive”; under `COc1cc([C@@H]2c3cc4c(cc3[C@@H](O)[C@H]3COC(=O)[C@H]23)OCO4)cc(OC)c1O`, “inactive”. On the same count and under the same terms, then `CN1CC[C@@]23CCCC[C@@H]2[C@@H]1Cc1ccc(O)cc13`, with “inactive”. In the case of `CNC(C)Cc1ccccc1` (stereo not drawn), the Potency result is “inactive”.

Consider `CN[C@@H](C)Cc1ccccc1`, for which the Potency entry was “inactive”. As to `CCCCNC(C)(C)[P+](=O)O`, the Potency result was “inactive”. Still for that read-out and setting: under `O=C1C[C@@H]2OCC=C3CN4CC[C@]56c7ccccc7N1[C@H]5[C@H]2[C@H]3C[C@H]46` (tested in a mixture with another compound) stands “inactive”; under `O=c1ccc2cc(O[C@@H]3O[C@H](CO)[C@@H](O)[C@H](O)[C@H]3O)c(O)cc2o1`, 10 µM [fluorescent] (active). In the case of `C/C=C(\CC)C(=O)NC(N)=O`, the Potency result is “inactive”.

As for `C[C@]12CCC(=O)C[C@@H]1CC[C@@H]1[C@@H]2CC[C@@]2(C)[C@H]1CC[C@]2(C)O`, the Potency result is “inactive”. With `Cc1nnc2n1-c1ccc(Cl)cc1C(c1ccccc1)=NC2`, the Potency result is “inactive”. Same read-out and setting: then `N#CC(C#N)=Cc1cc(O)c(O)c(O)c1`, with “inactive”.

Consider `CCCSc1cc(OC)c(CCN)cc1OC`, for which the Potency result is “inactive”. Same read-out and setting: under `O=C(O)CCCO` stands “inactive”.

`Oc1ccc2c3c1O[C@H]1[C@@H](O)C=C[C@H]4[C@H](C2)NCC[C@@]341`: the Potency entry was “inactive”. In the case of `O=P1(N(CCCl)CCCl)NC(OO)CCO1` (stereo not drawn), the Potency entry was “inactive”.

On to `COC(=O)[C@H]1[C@@H](OC(=O)c2ccccc2)C[C@@H]2CC[C@H]1N2C`, for which the Potency result was “inactive”.

As to `C=C[C@H]1CN2CC[C@H]1C[C@H]2[C@H](OC(=O)OCC)c1ccnc2ccc(OC)cc12`, the Potency entry was “inactive”. The same measure, in the same setting: then `CCc1cc(OC)c(C[C@@H](C)N)cc1OC`, with “inactive”; and `CC(C)[C@H]1C(=O)N2CCC[C@H]2[C@]2(O)O[C@](NC(=O)[C@@H]3C[C@@H]4c5cccc6[nH]cc(c56)C[C@H]4N(C)C3)(C(C)C)C(=O)N12`, with “inactive”. On the same count and under the same terms, then `C[C@@H]1[C@@H]2Cc3ccc(O)cc3[C@@]1(C)CCN2CC1CC1`, with “inactive”; and `[H+].[H+].[Hg+2].[O-]B([O-])[O-].[c-]1ccccc1`, with “inactive”. Take `C=CCC1([C@@H](C)CCC)C(=O)NC(=O)NC1=O`: the Potency entry is “inactive”. `c1ccc2c(c1)Sc1ccccc1N2C[C@@H]1CN2CCC1CC2`: the Potency entry is “inactive”. The same measure, in the same setting: under `CC[C@H]1[C@@H]2C[C@H]3[C@@H]4N(C)c5ccccc5[C@]45C[C@@H](C2[C@H]5O)N3[C@@H]1O` (stereo partly drawn) stands “inactive”; under `CC(N)Cc1ccc2c(c1)OCO2` (stereo not drawn), “inactive”; under `CN1c2ccccc2C(NCCCCCCC(=O)O)c2ccc(Cl)cc2S1(=O)=O` (stereo not drawn), “inactive”. For the molecule `C[C@]12CC[C@@H]3c4ccc(OC(=O)N(CCCl)CCCl)cc4CC[C@H]3[C@@H]1CC[C@@H]2OP(=O)(O)O`, the Potency result is “inactive”.

Take `CC(=O)[C@@]1(O)CC[C@H]2[C@@H]3CCC4=CC(=O)CC[C@]4(C)C3(F)[C@@H](O)C[C@@]21C` (stereo partly drawn): the Potency result was “inactive”.
